# Measurements taken from PubChem BioAssay AID1159580 (chemical genetic matrix, 2015).
# Out of some 5,500 compounds screened, about 2,000 (36%) were called active. Not shown: some 18% with an inconclusive outcome. Some of the results follow. Unmarked numbers belong to inactive results. Cut-off read from the data, not from the text of the source: active = normalized growth mostly below about 0.91 (no sharp cut-off); inconclusive = no clear call, values can overlap the other calls; inactive = mostly above about 0.92.
# Test: chemical genetic growth profiling, strain panel (AID 1159580);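 note: tested at 20 µM; growth read once vehicle control cultures reached saturation at 30 °C; 1 = growth at the plate median or of vehicle wells; lower values mean less growth of the strain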
# Conditions: S. cerevisiae deletion strains, growth OD
# [1] = locus YDL101C, strain DUN1, stronger effect = lower value
# [2] = locus YHR030C, strain SLT2, stronger effect = lower value
smiles,measurement,setting,value
CC1CC(=O)Nc2ccccc2N1C(=O)c1ccc([N+](=O)[O-])cc1 (stereo not given),normalized growth,"locus YAL013W, strain DEP1, stronger effect = lower value",1.01
same,normalized growth,"locus YBR229C, strain ROT2, stronger effect = lower value",1.01
same,normalized growth,"locus YCL061C, strain MRC1, stronger effect = lower value",1.02
same,normalized growth,[1],1.05
same,normalized growth,"locus YDL134C, strain PPH21, stronger effect = lower value",1.01
same,normalized growth,"locus YDR150W, strain NUM1, stronger effect = lower value",0.937
same,normalized growth,"locus YEL061C, strain CIN8, stronger effect = lower value",0.991
same,normalized growth,"locus YGR078C, strain PAC10, stronger effect = lower value",1.03
same,normalized growth,[2],1.01
same,normalized growth,"locus YHR087W, strain rtc3, stronger effect = lower value",0.978
same,normalized growth,"locus YJL187C, strain SWE1, stronger effect = lower value",1.01
same,normalized growth,"locus YJR043C, strain POL32, stronger effect = lower value",1.02
same,normalized growth,"locus YJR075W, strain HOC1, stronger effect = lower value",1.01
same,normalized growth,"locus YLR039C, strain RIC1, stronger effect = lower value",1.03
same,normalized growth,"locus YLR058C, strain SHM2 (second series), stronger effect = lower value",0.998
same,normalized growth,"locus YLR085C, strain ARP6, stronger effect = lower value",1.03
same,normalized growth,"locus YLR262C, strain YPT6, stronger effect = lower value",1
same,normalized growth,"locus YML094W, strain GIM5, stronger effect = lower value",1.02
same,normalized growth,"locus YMR219W, strain ESC1, stronger effect = lower value",1.01
same,normalized growth,"locus YMR263W, strain SAP30, stronger effect = lower value",1.05
same,normalized growth,"locus YNL153C, strain GIM3, stronger effect = lower value",1.02
same,normalized growth,"locus YNL298W, strain CLA4 (second series), stronger effect = lower value",1.05
same,normalized growth,"locus YNL322C, strain KRE1, stronger effect = lower value",1
same,normalized growth,"locus YNR030W, strain Alg12, stronger effect = lower value",1.02
same,normalized growth,"locus YOL006C, strain TOP1, stronger effect = lower value",1.01
same,normalized growth,"locus YPL055C, strain LGE1, stronger effect = lower value",0.996
same,normalized growth,"locus YPL241C, strain CIN2, stronger effect = lower value",1.02
same,normalized growth,"locus YPR135W, strain CTF4, stronger effect = lower value",1.03
CC(C)/C(=N/OC(=O)c1ccc([N+](=O)[O-])cc1)c1ccccc1,normalized growth,"locus YAR019C, strain CDC15, stronger effect = lower value",0.974
same,normalized growth,"locus YBL105C, strain PKC1, stronger effect = lower value",0.965
same,normalized growth,"locus YBR136W, strain MEC1, stronger effect = lower value",0.967
same,normalized growth,"locus YBR160W, strain CDC28, stronger effect = lower value",0.957
same,normalized growth,"locus YDL017W, strain CDC7, stronger effect = lower value",0.963
same,normalized growth,"locus YDL028C, strain MPS1, stronger effect = lower value",0.955
same,normalized growth,[1],0.952
same,normalized growth,"locus YDL108W, strain KIN28, stronger effect = lower value",0.962
same,normalized growth,"locus YDL214C, strain PRR2, stronger effect = lower value",0.148 (active)
same,normalized growth,"locus YDR052C, strain DBF4, stronger effect = lower value",0.979
same,normalized growth,"locus YDR054C, strain cdc34, stronger effect = lower value",0.955
same,normalized growth,"locus YDR226W, strain ADK1, stronger effect = lower value",0.949
same,normalized growth,"locus YER123W, strain YCK3, stronger effect = lower value",0.909
same,normalized growth,"locus YFR003C, strain YPI1, stronger effect = lower value",0.96
same,normalized growth,"locus YGR040W, strain KSS1, stronger effect = lower value",0.231 (active)
same,normalized growth,"locus YGR052W, strain FMP48, stronger effect = lower value",0.814
same,normalized growth,"locus YGR092W, strain DBF2, stronger effect = lower value",0.843
same,normalized growth,[2],0.337 (active)
same,normalized growth,"locus YIL147C, strain SLN1, stronger effect = lower value",0.96
same,normalized growth,"locus YJL095W, strain BCK1, stronger effect = lower value",0.745
same,normalized growth,"locus YJL128C, strain PBS2, stronger effect = lower value",0.943
same,normalized growth,"locus YJR016C, strain ILV3, stronger effect = lower value",0.957
same,normalized growth,"locus YJR066W, strain TOR1 (second series), stronger effect = lower value",0.137 (active)
same,normalized growth,"locus YJR066W, strain TOR1, stronger effect = lower value",0.769
same,normalized growth,"locus YKL048C, strain ELM1, stronger effect = lower value",0.991
same,normalized growth,"locus YKL067W, strain YNK1, stronger effect = lower value",0.911
same,normalized growth,"locus YKL101W, strain HSL1, stronger effect = lower value",0.242 (active)
same,normalized growth,"locus YKL203C, strain TOR2, stronger effect = lower value",0.802
same,normalized growth,"locus YLR113W, strain HOG1, stronger effect = lower value",0.604 (active)
same,normalized growth,"locus YLR133W, strain CKI1, stronger effect = lower value",0.175 (active)
same,normalized growth,"locus YLR403W, strain SFP1, stronger effect = lower value",0.0636 (active)
same,normalized growth,"locus YML070W, strain DAK1, stronger effect = lower value",0.909
same,normalized growth,"locus YMR001C, strain CDC5, stronger effect = lower value",0.384 (active)
same,normalized growth,"locus YMR205C, strain PFK2 (second series), stronger effect = lower value",0.126 (active)
same,normalized growth,"locus YNL006W, strain LST8, stronger effect = lower value",0.507 (active)
same,normalized growth,"locus YNL020C, strain ARK1, stronger effect = lower value",0.174 (active)
same,normalized growth,"locus YNL161W, strain CBK1, stronger effect = lower value",0.378 (active)
same,normalized growth,"locus YNL183C, strain NPR1, stronger effect = lower value",0.595
same,normalized growth,"locus YNL207W, strain RIO2, stronger effect = lower value",0.955
same,normalized growth,"locus YOR119C, strain RIO1, stronger effect = lower value",0.814
same,normalized growth,"locus YOR329C, strain SCD5, stronger effect = lower value",0.637 (active)
same,normalized growth,"locus YPL153C, strain RAD53, stronger effect = lower value",0.671
same,normalized growth,"locus YPL209C, strain IPL1, stronger effect = lower value",0.966
same,normalized growth,"locus YPL256C, strain CLN2, stronger effect = lower value",0.582 (active)
same,normalized growth,"locus YPR106W, strain ISR1, stronger effect = lower value",0.978
same,normalized growth,"locus YPR111W, strain DBF20, stronger effect = lower value",0.972
same,normalized growth,"strain NNK1, stronger effect = lower value",0.97
